Source: PubChem BioAssay
Calls of active or inactive are those of the source. Unless noted, the rule behind the calls is not given here.

Tests used:
[1] = HepG2 liver cancer cell viability effects, profiling panel, resazurin fluorescence, 24 h, PK04 Diversity Set (AID 1172); settings: higher = more signal
[2] = basal S. cerevisiae growth modulation, no modifier, primary screen, OD600, strain BY4716, 24 h, basal condition (AID 1173); settings: OD600, 24 h, higher = more signal, called active from +8 up or from −8 down
[3] = MM1S myeloma cell viability, profiling panel, resazurin fluorescence, basal, 24 h, PK04 Diversity Set (AID 1174); settings: higher = more signal, called active from +8 up or from −8 down;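 note: MM1S multiple myeloma cell line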
[4] = target: Dihydroorotate dehydrogenase (quinone), mitochondrial (Plasmodium falciparum (isolate 3D7)) (UniProt Q08210); assay: PfDHODH enzyme inhibitors, primary screen, biochemical, C-terminal His tag, absorbance 600 nm (AID 1175); settings: DCIP absorbance 600 nm, higher = more signal, called active from +8 up or from −8 down;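 note: recombinant parasite enzyme with a five histidine tag at its C terminus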
[5] = P. aeruginosa biofilm formation inhibitors, primary screen, strain PAO1, LB-PBS medium, absorbance 600 nm (AID 1176); settings: P. aeruginosa PAO1 growth/biofilm, A600, 12 h; higher = more signal
[6] = S. cerevisiae RM11-1a growth modifiers, primary screen, strain RM11-1a, OD600, basal, 24 h (AID 1177); settings: OD600, 24 h, higher = more signal, called active from +8 up or from −8 down;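 note: cultures grown under basal conditions with no added stressor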
[7] = E. coli acrAB mutant growth effects, primary screen, E. coli filamentation inducers, strain DRC39, OD650, 24 h (AID 1178); settings: higher = more signal, called active from +8 up or from −8 down;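 note: growth measured as culture turbidity by optical density at 650 nm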
[8] = E. coli acrAB mutant growth effects, primary screen, E. coli filamentation inducers, strain DRC39, OD650, 48 h (AID 1179);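 note: screen aims at cell division blockers that make cells filament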; settings: E. coli DRC39 delta-acrAB growth, higher = more signal, called active from +8 up or from −8 down
[9] = RPMI8226 myeloma cell viability, profiling panel, resazurin fluorescence, basal, 24 h, PK04 Diversity Set (AID 1180); settings: higher = more signal;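 note: RPMI8826 multiple myeloma cell line at 5000 cells per well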
[10] = target: E3 ubiquitin-protein ligase XIAP (Homo sapiens) (UniProt P98170); assay: XIAP binders, primary screen, biophysical, small-molecule microarray, fluorescence 635 nm (AID 1181); settings: small-molecule microarray binding, higher = more signal;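 note: score merges 667 nm emission and signal to noise over triplicate slides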
[11] = tested on: XIP peptide (Xip251-270) binding; assay: small-molecule binders of XIP peptide, primary screen, biochemical, small-molecule microarray, fluorescence 635/667 nm, 0.1 µg/mL protein (AID 1182); settings: fluorescent protein binding, 635 nm, higher = more signal, called active from +8 up or from −8 down
[12] = tested on: XIP peptide (Xip251-270); assay: small-molecule binders of XIP peptide, primary screen, biochemical, small-molecule microarray, fluorescence 635/667 nm, 0.5 µg/mL protein (AID 1183); settings: small-molecule microarray binding, fluorescence 635 nm; higher = more signal
[13] = Plasmodium falciparum growth inhibition, primary screen, strain 3D7, DAPI fluorescence, 100 nL (AID 1184);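 note: parasites grown inside human red blood cells in medium with human serum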; settings: P. falciparum 3D7 growth, 3 d, higher = more signal
[14] = target: Homeobox protein Hox-A13 (Mus musculus) (UniProt Q62424); assay: inhibitors of HoxA13-DNA binding, primary screen, biochemical, fluorescence polarization, labeled oligonucleotide (AID 1185); settings: 15 min, higher = more signal, called active from +8 up or from −8 down
[15] = inhibitors of hydroxyurea-induced Chk1 phosphorylation, primary screen, imaging, HeLa, phospho-Chk1 antibody, percent positive cells (AID 1186); settings: hydroxyurea-induced phospho-Chk1 immunofluorescence imaging, higher = more signal
[16] = inhibitors of hydroxyurea-induced Chk1 phosphorylation, primary screen, imaging, HeLa, phospho-Chk1 nuclear intensity (AID 1187); settings: hydroxyurea-induced phospho-Chk1 immunofluorescence imaging, higher = more signal

Chain of E3 ubiquitin-protein ligase XIAP (Homo sapiens) (P98170 whole entry, looked up): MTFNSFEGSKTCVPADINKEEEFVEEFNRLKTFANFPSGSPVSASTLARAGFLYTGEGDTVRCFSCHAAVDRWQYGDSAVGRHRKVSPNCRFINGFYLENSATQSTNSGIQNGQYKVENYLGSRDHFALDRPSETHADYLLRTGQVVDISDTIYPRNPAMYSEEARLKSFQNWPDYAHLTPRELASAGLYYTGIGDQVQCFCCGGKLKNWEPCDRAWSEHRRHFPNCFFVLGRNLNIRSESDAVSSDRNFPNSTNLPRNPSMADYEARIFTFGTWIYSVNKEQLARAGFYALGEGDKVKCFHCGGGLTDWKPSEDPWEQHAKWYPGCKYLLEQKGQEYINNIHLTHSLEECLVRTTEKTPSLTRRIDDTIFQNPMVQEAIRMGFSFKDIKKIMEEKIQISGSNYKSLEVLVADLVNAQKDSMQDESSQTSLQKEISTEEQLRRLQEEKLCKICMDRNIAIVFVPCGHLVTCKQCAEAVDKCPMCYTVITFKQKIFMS
Chain of Dihydroorotate dehydrogenase (quinone), mitochondrial (Plasmodium falciparum (isolate 3D7)) (Q08210 whole entry, looked up): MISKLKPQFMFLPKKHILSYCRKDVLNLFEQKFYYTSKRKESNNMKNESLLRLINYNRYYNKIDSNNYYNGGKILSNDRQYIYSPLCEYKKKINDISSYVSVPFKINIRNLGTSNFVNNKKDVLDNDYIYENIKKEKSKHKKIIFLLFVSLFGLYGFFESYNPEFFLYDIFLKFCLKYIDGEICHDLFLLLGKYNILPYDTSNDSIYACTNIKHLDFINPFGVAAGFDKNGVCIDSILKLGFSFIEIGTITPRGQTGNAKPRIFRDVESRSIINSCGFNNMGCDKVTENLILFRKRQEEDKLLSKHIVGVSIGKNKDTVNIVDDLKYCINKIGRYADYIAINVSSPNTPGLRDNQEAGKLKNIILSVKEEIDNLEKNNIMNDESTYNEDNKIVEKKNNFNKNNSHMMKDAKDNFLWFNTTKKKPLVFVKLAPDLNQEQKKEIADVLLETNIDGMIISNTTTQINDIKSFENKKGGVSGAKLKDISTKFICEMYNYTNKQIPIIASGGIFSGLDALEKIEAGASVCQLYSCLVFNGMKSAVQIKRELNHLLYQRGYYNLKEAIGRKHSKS
Chain of Homeobox protein Hox-A13 (Mus musculus) (Q62424 whole entry, looked up): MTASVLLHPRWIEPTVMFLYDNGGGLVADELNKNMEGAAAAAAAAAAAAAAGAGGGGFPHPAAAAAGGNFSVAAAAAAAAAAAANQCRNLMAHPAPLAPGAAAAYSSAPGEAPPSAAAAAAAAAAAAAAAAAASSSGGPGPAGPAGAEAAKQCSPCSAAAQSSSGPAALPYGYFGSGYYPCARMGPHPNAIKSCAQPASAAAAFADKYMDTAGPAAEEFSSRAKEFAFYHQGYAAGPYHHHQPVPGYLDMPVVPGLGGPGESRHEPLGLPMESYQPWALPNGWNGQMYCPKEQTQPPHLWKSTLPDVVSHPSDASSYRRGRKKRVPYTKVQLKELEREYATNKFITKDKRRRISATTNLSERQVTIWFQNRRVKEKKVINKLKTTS

SMILES	z-score [1]	z-score [2]	z-score [3]	composite z-score [4]	z-score [5]	z-score [6]	z-score [7]	z-score [8]	z-score [9]	composite z-score [10]	composite z-score [11]	composite z-score [12]	z-score [13]	z-score [14]	z-score [15]	z-score [16]
COC(=O)[C@@]1(Cc2ccc(OC)cc2)[C@H]2c3cc(C(=O)N4CCCC4)n(CCc4cc5ccccc5[nH]4)c3C[C@H]2CN1C(=O)c1ccccc1	-0.406	1.3 (inactive)	-1.24 (inactive)	0.203 (inactive)	0.756 (inactive)	1.03 (inactive)	0.009 (inactive)	-0.655 (inactive)	-0.818	-0.0685	1.64 (inactive)	0.685	-1.66	-1.91 (inactive)	-0.203 (inactive)	-0.0973 (inactive)
C=CCNC(=O)[C@@H]1[C@H]2C(=O)O[C@H](c3ccccc3)[C@H](c3ccccc3)N2[C@H](c2ccccc2OCCO)[C@@]12C(=O)N(C(=O)OCCOC)c1ccc(C#CC3=CCCCC3)cc12	0.402	0.466 (inactive)	-1 (inactive)	-0.458 (inactive)	2.19 (inactive)	1.08 (inactive)	0.368 (inactive)	0.628 (inactive)	-1.31	0.0683	0.0103 (inactive)	0.769	-2.08	1.31 (inactive)	-0.136 (inactive)	-0.103 (inactive)
CCCCN1CC=CC23O[C@@H]4/C=C\CCC(C)OC(=O)C4[C@H]2C(=O)N(CCCCCCO)[C@@H]3C1=O (stereo not given in full)	0.634	0.14 (inactive)	0.234 (inactive)	-0.524 (inactive)	0.109 (inactive)	0.432 (inactive)	0.666 (inactive)	0.544 (inactive)	0.981	0.0081	0.879 (inactive)	0.0096	0.11	-4.7 (inactive)	-0.494 (inactive)	0.339 (inactive)
COc1c(C)cc(-c2cc3c(c(-c4ccccc4)n2)[Si](C(C)C)(C(C)C)OC3)cc1C	0.0316	0.256 (inactive)	0.416 (inactive)	-0.149 (inactive)	0.173 (inactive)	-0.741 (inactive)	0.762 (inactive)	0.319 (inactive)	0.798	0.205	0.518 (inactive)	-0.479	-1.03	-0.238 (inactive)	-0.645 (inactive)	-0.268 (inactive)
CCCC[C@@H]1C[C@H]1[C@@H](NC(=O)c1ccccc1)c1ccc(Cl)cc1	1.18	0.127 (inactive)	0.696 (inactive)	-0.402 (inactive)	0.495 (inactive)	-0.359 (inactive)	-1.11 (inactive)	-0.324 (inactive)	1.51	0.0049	-0.778 (inactive)	-2.03	-0.385	-3.04 (inactive)	0.413 (inactive)	-0.524 (inactive)
O=C(O)[C@]1(Cc2ccccc2)N=C(c2ccc(OCCCO)cc2)O[C@@H]1c1ccccc1	0.424	-1.13 (inactive)	0.723 (inactive)	0.84 (inactive)	-0.912 (inactive)	-0.002 (inactive)	0.0717 (inactive)	1.01 (inactive)	1.09	-0.258	-0.243 (inactive)	0.48	1.24	-4.93 (inactive)	0.282 (inactive)	0.37 (inactive)
CN1C(=O)C2C=CC(C(O)C3CCCCC3)N(N3CCCCC3)C2C1=O (stereo not given)	-0.435	0.369 (inactive)	-0.752 (inactive)	0.419 (inactive)	0.158 (inactive)	1.51 (inactive)	-0.501 (inactive)	-0.406 (inactive)	-0.487	-0.0548	0.269 (inactive)	0.803	-0.151	-3.82 (inactive)	0.796 (inactive)	0.332 (inactive)
COCCOC(=O)N1C(=O)[C@@]2(c3cc(C#CC4(O)CCCCCC4)ccc31)[C@H](C(N)=O)[C@H]1C(=O)O[C@H](c3ccccc3)[C@H](c3ccccc3)N1[C@@H]2c1ccc(O)cc1	0.061	-0.676 (inactive)	-0.907 (inactive)	-0.942 (inactive)	0.51 (inactive)	0.389 (inactive)	-0.0029 (inactive)	0.761 (inactive)	-1.73	-0.144	0.722 (inactive)	0.503	0.997	-2.76 (inactive)	-0.102 (inactive)	0.245 (inactive)
C=C(C(=O)CC[C@H](OC(=O)c1cccnc1)c1ccc(CO)o1)C(C)C	-0.499	-1.02 (inactive)	-0.323 (inactive)	-3.18 (inactive)	0.354 (inactive)	-0.811 (inactive)	-0.645 (inactive)	-0.631 (inactive)	-0.74	-0.187	1.43 (inactive)	0.62	0.566	-5.25 (inactive)	0.286 (inactive)	-0.0632 (inactive)
COC(=O)[C@@]1(Cc2ccccc2)[C@H]2c3cc(C(=O)N4CCCC4)n(Cc4ccsc4Br)c3C[C@H]2CN1C(=O)c1ccccc1	-1.08	0.666 (inactive)	-0.686 (inactive)	-0.876 (inactive)	-0.0703 (inactive)	1.15 (inactive)	-0.28 (inactive)	0.139 (inactive)	-3.12	0.218	0.427 (inactive)	0.77	-1.16	-3.29 (inactive)	0.17 (inactive)	0.498 (inactive)
